V-ATPase pHluor: yeast V-ATPase proton transport regulation by pHLuorin | S. cerevisiae, pHLuorin cytosolic pH fluorescence | response, % at 10 µM | 350,000 tested, 0.37% active | AID 504577; in the data active = response mostly above about 7.3%, no sharp cut-off; inactive = mostly below about 5.4%; also: actives read high
JMJD2C inh: blocks human GASC-1 demethylase activity. GST-JMJD2C(1-420) H3K9me3 demethylation, DELFIA europium. inhibition, % at 2.35 µM. 330,000 tested, 0.069% active;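 active = more than half of a compound's replicate wells show inhibition beyond 50%, single wells judged on their own value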;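 also: signal counts dimethyl H3K9 product captured on neutravidin plate; 0% = median of DMSO wells and 100% = 0.3 times that DMSO median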
PolyA inhibitor: inhibitors of polyadenylation in S. cerevisiae; 300,000 tested, 0.02% active; S. cerevisiae SKY197-pL101 polyadenylation reporter, beta-gal luminescence; efflux-impaired pdr1/pdr3 knockout yeast; score 100 = 6 SD above DMSO; AID 1875; activity score, % at 12 µM;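 active = lowest replicate activity score at least 50, where 100 means six control SD above control mean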;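 also: yeast exposed to compound for 9 h at 30 °C; higher score means more reporter readthrough which indicates perturbed polyadenylation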
PKA-R1A act: PKA-R1A complex activation; PKA-R1A dissociation, Cy5-IP20 fluorescence polarization; scaled: DMSO 0%, 113 µM cGMP 100%; 340,000 tested, 0.083% active; P00514+P68181; AID 504707; activation, % at 11.4 µM;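 active = percent activation above the mean of all tested compounds plus 3 SD, cut at about 19% in these data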;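 also: higher means more PKAc released from R1A so a rise in polarization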
CR mimetic SO: caloric restriction mimetics inhibiting age-related superoxide in yeast | S. cerevisiae aged cells, superoxide DHE fluorescence; active compounds read low | superoxide response (% of plate mean), % at 10 µM | 330,000 tested, 0.18% active | AID 2690;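 active = superoxide response under a set limit, about three screen SD below normal, cut at about 65% in these data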;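 also: yeast aged for seven days with compound at 30 °C before DHE staining; 100% = average MFI of all compound-treated wells on the plate with controls excluded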
PKA-R2B activ: activates the human PKA-R2B holoenzyme complex | AID 504700 | activation, % at 11.4 µM | 340,000 tested, 0.079% active | PKA-R2B holoenzyme dissociation, Cy5-IP20 fluorescence polarization; R2B truncated from residue 108, S112A mutant; 0% DMSO only, 100% 113 µM cGMP | P22694+P31323;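 active = activation above a cutoff set at the mean over all compounds plus 3 SD, cut at about 18% in these data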;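 also: higher means more holoenzyme dissociation and a rise in polarization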
Target sequence (P31323 whole entry, looked up, other chains not shown, the tested form may be a part): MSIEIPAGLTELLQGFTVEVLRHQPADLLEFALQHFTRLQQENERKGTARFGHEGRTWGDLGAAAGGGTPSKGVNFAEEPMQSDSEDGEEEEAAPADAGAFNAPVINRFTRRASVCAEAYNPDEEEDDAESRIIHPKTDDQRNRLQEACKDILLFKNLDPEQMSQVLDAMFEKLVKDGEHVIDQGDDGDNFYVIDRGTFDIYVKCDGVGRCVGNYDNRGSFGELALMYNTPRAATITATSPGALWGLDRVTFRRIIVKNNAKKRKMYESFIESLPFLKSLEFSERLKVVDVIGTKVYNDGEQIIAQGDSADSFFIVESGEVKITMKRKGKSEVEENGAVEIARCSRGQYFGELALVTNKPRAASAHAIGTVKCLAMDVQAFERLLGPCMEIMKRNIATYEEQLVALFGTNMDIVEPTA
VATPase regulator: modulates yeast V-ATPase proton transport | shares compounds with V-ATPase pHluor | S. cerevisiae pHLuorin cytosolic pH | response, % at 10 µM | 980 tested, 2% active | AID 602197; in the data active = response above about 24%;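 also: plate controls were vehicle wells for no effect and positive control wells for full effect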
* marks the source's active call; other numbers are inactive results; · = not tested or not shown. Compounds with a hit are over-represented: about 0.78% of the library has one in this group of screens.

SMILES	V-ATPase pHluor	JMJD2C inh	PolyA inhibitor	PKA-R1A act	CR mimetic SO	PKA-R2B activ	VATPase regulator
CCOc1ccc2[nH]c(=O)c(CN(CC3COCCO3)C(=O)c3ccc(C)cc3)cc2c1 (stereo not given)	7	6	-5	0	105	5	·
COc1cc(C(=O)NCCCCc2ccccc2)cc(OC)c1OC	-5	-5	-18	-5	95	1	·
CC1(C)Cc2c(sc(NC(=O)COc3cccc4ccccc34)c2C#N)C(C)(C)N1	0	10	21	5	96	-2	·
Cc1ccc(-n2nnc(-c3nccn3C)n2)cc1	-4	10	-7	-14	98	1	·
CC(Oc1ccccc1)C(=O)NC1=NCCS1 (stereo not given)	7.3*	16	17	0	84	4	-2
CCCN(C(=O)COC(=O)CCC(=O)c1ccccc1)c1c(N)n(Cc2ccccc2)c(=O)[nH]c1=O	9.1*	·	·	-12	·	13	-1
O=C(/C=C/c1cccc([N+](=O)[O-])c1)OCC(=O)N1CCN(C(=O)c2ccco2)CC1	12*	-5	·	14	96	-2	3
Cc1ccc(S(=O)(=O)N2CCCCC2)cc1NC(=O)c1ccc2c(c1)OCO2	-2	-7	5	-2	102	-6	·
OCCC1CN(Cc2nc3ccccc3s2)CCN1C1CCCC1 (stereo not given)	-2	1	-14	3	99	-7	·
N#CCCN(Cc1ccccc1)S(=O)(=O)c1cccs1	-2	-8	-19	2	96	4	·
O=C(CN1CCN(C(=O)c2ccco2)CC1)Nc1cc(S(=O)(=O)N2CCCC2)ccc1Cl	2	·	·	-4	·	-10	·
CC(=O)OC(C(=O)N1CCN(c2ccccc2F)CC1)c1ccccc1 (stereo not given)	12*	12	4	-1	94	6	1
COc1ccccc1NC(=O)c1c(Nc2ccccc2C)sc(C(=O)Nc2cccc(Cl)c2)c1N	12*	13	15	4	114	-6	-2
COc1ccc(C(=O)COC(=O)/C=C/c2ccccc2[N+](=O)[O-])cc1	14*	4	·	-10	96	-6	0
OCCNCC(O)Cn1ccc2ccccc21 (stereo not given)	3	1	1	-7	111	-3	·
CC(C)Oc1ccc(N2CC(C(=O)Nc3ccccc3C(=O)NC3CC3)CC2=O)cc1 (stereo not given)	-3	7	0	8	90	-3	·
O=C(Nc1ccc(F)cc1)Nc1cc(S(=O)(=O)N2CCOCC2)ccc1N1CCCC1	8.6*	16	12	-11	96	3	-3
O=C(CC(Cc1ccccc1)C(=O)O)Nc1ccc(Cl)c(Cl)c1 (stereo not given)	3	2	17	-3	107	11	·
CCc1ccc(C2C3=C(CCCC3=O)OC3=C2C(=O)CCC3)cc1	7	-1	-1	4	93	-4	·
CC(=O)Nc1ccc2nc(CN3CCN(CC(C)C)C(CCO)C3)ccc2c1 (stereo not given)	4	17	-7	4	90	1	·
COc1ccc(-c2nc(CS(=O)CC(=O)NCCN3CCCCC3C)c(C)o2)cc1OC (stereo not given)	0	2	0	3	80	-3	·
COC(=O)c1cccc(S(=O)(=O)N2CCOCC2)c1	-1	14	-2	-6	97	-6	·
Cc1ccc(NC(=O)CSc2nnc(Cc3ccccc3)c(=O)[nH]2)c(C)c1	11*	8	22	6	97	-6	-1
CN(C(=O)c1ccc(NC(=O)Cc2ccc(NC(=O)C3CCCN(C(=O)C4CCCCC4)C3)cc2)cc1)C1CC1 (stereo not given)	-3	9	·	4	103	-12	·
CCc1ccccc1OCC(=O)Nc1cccc(S(=O)(=O)NC2=NCCC2)c1	9.5*	·	·	-3	111	-5	1
SMILES	V-ATPase pHluor	JMJD2C inh	PolyA inhibitor	PKA-R1A act	CR mimetic SO	PKA-R2B activ	VATPase regulator
O=C(Nc1ccccc1N1CCCCC1)c1ccc([N+](=O)[O-])o1	0	·	·	-6	·	-3	·
Cc1ccc(CNC2=NCCCCC2)n1C	11*	1	14	-13	98	-5	0
CN(C(=O)c1ccc(NC(=O)Cc2ccc(NC(=O)C3CCCN(C(=O)C4CCCC4)C3)cc2)cc1)C1CC1 (stereo not given)	20*	9	·	6	112	-4	-6
CC(C)c1ccc(C(=O)OCC(=O)Nc2cccc(S(=O)(=O)NC3=NCCC3)c2)cc1	7.2*	·	·	-15	·	-11	1
Cn1cnc2ncnc(Oc3ccc(Br)cc3)c21	1	·	·	-1	·	6	·
C=CCC1CCCC(=O)N2CCCC12 (stereo not given)	2	·	·	4	90	-2	·
CCc1c(C)nc2ncnn2c1Nc1ccc(C)cc1	2	6	-5	9	103	-8	·
O=[N+]([O-])c1c(NCc2ccccc2)cc(N2CCc3ccccc3C2)c2nonc12	5.8*	6	-27	-2	90	0	2
CN(C)S(=O)(=O)c1cc(C(=O)O)c(NC2CCCCC2)cc1Cl	-4	-3	-22	7	99	-8	·
CCn1c(=N)n(CC(O)c2ccccc2)c2ccccc21 (stereo not given)	28*	10	5	-6	99	2	1
Cc1onc(-c2ccccc2)c1C(=O)NC1CCCCC1C (stereo not given)	9.2*	·	·	0	·	-1	-4
CCOC(=O)NCc1ccc2[nH]c(C)cc2c1	11*	10	0	-5	109	-3	2
CCOc1ccc(Cl)cc1S(=O)(=O)N1CCC(C(=O)N2CCCC2)CC1	-2	-1	-2	12	97	-5	·
Cc1c(N=Cc2c(O)n(C3CCCCC3)c(=O)[nH]c2=O)c(=O)n(-c2ccccc2)n1C	19*	-21	6	-11	100	-9	-31
CN(C(=O)CSc1nc(N)c2c3c(sc2n1)CSC(C)(C)C3)c1ccccc1	9.8*	1	6	-13	100	-4	0
Cc1cc(C)c(NC(=O)CSc2nc3ccc(N4C(=O)c5ccccc5C4=O)cc3s2)c(C)c1	9.0*	-6	13	-7	116	2	-47
COc1ccc(CCN2C(=O)C3C4CC(C5C(C(N)=O)=NOC45)C3C2=O)cc1OC (stereo not given)	15*	2	1	2	107	5	1
C=CCN(c1ccccc1)S(=O)(=O)c1cccc(C(=O)Nc2nnc(SCC)s2)c1	11*	-2	-22	-1	102	-12	-1
